Laboratory results from PubChem BioAssay (NCI).
This is part of a sample that, as a whole, favours compounds with a hit. Of some 79,000 tested, about 15% had one in any assay. Activity calls are given as the source filed them. No stated cut-off is given here; in the data, active means growth inhibition above about 70%; inactive means the rest.

Legend:
[1] = NCI Yeast Anticancer Drug Screen. Data for the wt1 strain (AID 149);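 further: 0% = growth of vehicle-treated wt1 cultures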; conditions: S. cerevisiae wt1 strain (SPY 50644) growth inhibition, hits give high values
How it was run: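 wt1 strain grown with compound or vehicle; inhibition taken from the growth difference.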

[2] = NCI Yeast Anticancer Drug Screen. Data for the rad50EPP+ strain (AID 151);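 further: 0% = growth of vehicle-treated control cultures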; conditions: S. cerevisiae rad50 mutant strain, hits give high values
How it was run: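 Measured: growth inhibition of rad50EPP+ yeast. Reference: vehicle-treated controls. Screen uses strains with defined genetic alterations in DNA damage repair or cell cycle control.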

[3] = NCI Yeast Anticancer Drug Screen. Data for the mgt1 strain (AID 153); conditions: S. cerevisiae mgt1 mutant growth inhibition, hits give high values
How it was run: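 Compounds were applied to mgt1 mutant yeast, and growth was then compared against vehicle-treated control cultures to give percent inhibition.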

[4] = NCI Yeast Anticancer Drug Screen. Data for the rad50 strain (AID 155);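 further: 0% = growth of vehicle-only cultures of the same strain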; conditions: S. cerevisiae rad50 strain growth inhibition, hits give high values
How it was run: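 DNA repair mutant yeast, compound exposure, growth read-out; inhibition is taken relative to vehicle.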

[5] = NCI Yeast Anticancer Drug Screen. Data for the mec2-1 strain (AID 157); conditions: S. cerevisiae mec2-1 strain, hits give high values
How it was run: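 Compounds were applied to mec2-1 yeast cells. Their growth was then compared with that of vehicle-treated cultures to give growth inhibition.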

[6] = NCI Yeast Anticancer Drug Screen. Data for the rad14 strain (AID 159);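 further: 0% = growth of vehicle-treated control cultures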; conditions: S. cerevisiae rad14 strain growth inhibition, hits give high values
How it was run: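 DNA repair-defective yeast, compound-exposed; % growth inhibition derived by comparison with vehicle-treated controls.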

[7] = NCI Yeast Anticancer Drug Screen. Data for the sgs1 mgt1 strain (AID 161);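 further: 0% = growth of cultures given vehicle only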; conditions: S. cerevisiae sgs1 mgt1 strain, hits give high values
How it was run: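 Percent growth inhibition was derived by comparing compound-exposed mutant yeast with vehicle-exposed cultures. The strain carries alterations in DNA damage repair.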

[8] = NCI Yeast Anticancer Drug Screen. Data for the cln2 rad14 strain (AID 165);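 further: 0% = growth equal to vehicle treated cultures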; conditions: S. cerevisiae cln2 rad14 strain, hits give high values
How it was run: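 Strain: cln2 rad14 yeast, altered in cell cycle control and DNA damage repair. Read-out: growth inhibition vs vehicle.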

[9] = NCI Yeast Anticancer Drug Screen. Data for the bub3 strain (AID 167); conditions: S. cerevisiae bub3 mutant strain, hits give high values
How it was run: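 In this screen, a yeast mutant lacking normal mitotic checkpoint function is challenged with compound. Relative growth versus vehicle gives the inhibition value.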

[10] = NCI Yeast Anticancer Drug Screen. Data for the wt2 strain (AID 169);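 further: 0% = growth of vehicle-treated yeast cultures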; conditions: S. cerevisiae wt2 strain growth inhibition, hits give high values
How it was run: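 Growth of compound-treated yeast is measured and expressed as inhibition relative to vehicle-only controls.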

[11] = NCI Yeast Anticancer Drug Screen. Data for the mlh1 strain (AID 171);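 further: 0% = growth of vehicle-treated control cultures of the same strain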; conditions: S. cerevisiae mlh1 strain growth inhibition, hits give high values
How it was run: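 Test agents were incubated with yeast bearing a defined DNA damage repair or cell cycle control alteration; values are growth inhibition normalised to vehicle-treated cultures.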

[12] = NCI Yeast Anticancer Drug Screen. Data for the sgs1 strain (AID 173);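 further: 0% = growth of vehicle-only control cultures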; conditions: S. cerevisiae sgs1 mutant, hits give high values
How it was run: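 Strain with an altered DNA repair or cell cycle pathway exposed to compound. Growth then measured. Value = inhibition versus vehicle control.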

[13] = NCI Yeast Anticancer Drug Screen. Data for the mlh1 rad18 strain (AID 175); conditions: S. cerevisiae mlh1 rad18 strain growth inhibition, hits give high values
How it was run: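 A repair-deficient yeast strain is exposed to test compound, and growth is scored relative to vehicle-treated controls.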

[14] = NCI Yeast Anticancer Drug Screen. Data for the rad18 strain (AID 177); conditions: S. cerevisiae rad18 mutant growth inhibition, hits give high values
How it was run: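 DNA-repair-defective yeast; compound treatment; growth inhibition scored against vehicle.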

[15] = at 5.0 µM (retest, dose inferred, filed as 0.5)
[16] = at 50.0 µM (retest, dose inferred, filed as 5.0)

Measured: growth inhibition

CN(C)CCNC(=O)c1cccc2nc3c4ccccc4c4ccccc4c3nc12
inactive: [1]; at 1.2 µM -1% | [1]; at 3.7 µM 2% | [1]; at 11.0 µM 28% | [2]; at 1.2 µM 6% | [2]; at 3.7 µM 25% | [3]; at 1.2 µM 1% | [3]; at 3.7 µM 1% | [3]; at 11.0 µM 43% | [4]; at 1.2 µM -9% | [4]; at 3.7 µM -24% | [4]; [15] 65% | [5]; at 1.2 µM 0% | [5]; at 3.7 µM 1% | [5]; [15] 8% | [5]; at 11.0 µM 35% | [6]; at 1.2 µM 3% | [6]; at 3.7 µM 8% | [6]; at 11.0 µM 67% | [7]; [15] 17% | [8]; [15] 18% | [9]; at 1.2 µM -1% | [9]; at 3.7 µM 2% | [9]; [15] 7% | [10]; at 1.2 µM 1% | [10]; at 3.7 µM 9% | [10]; at 11.0 µM 29% | [11]; at 1.2 µM 1% | [11]; at 3.7 µM 2% | [11]; at 11.0 µM 53% | [12]; at 1.2 µM 1% | [12]; at 3.7 µM 4% | [13]; [15] 40% | [14]; at 1.2 µM 5% | [14]; at 3.7 µM 11%
active: [1]; at 33.0 µM 97% | [1]; at 100.0 µM 95% | [2]; at 11.0 µM 90% | [2]; at 33.0 µM 96% | [2]; at 100.0 µM 93% | [3]; at 33.0 µM 99% | [3]; at 100.0 µM 95% | [4]; at 11.0 µM 98% | [4]; at 33.0 µM 98% | [4]; [16] 96% | [4]; at 50.0 µM 96.7% | [4]; at 100.0 µM 91% | [5]; at 33.0 µM 99% | [5]; [16] 96% | [5]; at 50.0 µM 95.8% | [5]; at 100.0 µM 94% | [6]; at 33.0 µM 98% | [6]; at 100.0 µM 95% | [7]; [16] 97% | [7]; at 50.0 µM 96.2% | [8]; [16] 95% | [8]; at 50.0 µM 95% | [9]; at 11.0 µM 93% | [9]; at 33.0 µM 97% | [9]; [16] 96% | [9]; at 50.0 µM 95.4% | [9]; at 100.0 µM 92% | [10]; at 33.0 µM 97% | [10]; at 100.0 µM 94% | [11]; at 33.0 µM 98% | [11]; at 100.0 µM 94% | [12]; at 11.0 µM 73% | [12]; at 33.0 µM 98% | [12]; at 100.0 µM 95% | [13]; [16] 97% | [13]; at 50.0 µM 95.2% | [14]; at 11.0 µM 72% | [14]; at 33.0 µM 98% | [14]; at 100.0 µM 93%

CCOc1nc(OCC)nc(-c2cccn2-c2ccccc2)n1
active: [1]; at 100.0 µM 94% | [3]; at 100.0 µM 96% | [4]; [15] 85% | [4]; [16] 100% | [4]; at 50.0 µM 70.3% | [4]; at 100.0 µM 92% | [5]; [15] 93% | [5]; [16] 100%
inactive: [1]; at 1.2 µM -19% | [1]; at 3.7 µM -22% | [1]; at 11.0 µM -13% | [1]; at 33.0 µM -11% | [2]; at 1.2 µM 1% | [2]; at 3.7 µM 5% | [2]; at 11.0 µM 23% | [2]; at 33.0 µM 12% | [2]; at 100.0 µM 40% | [3]; at 1.2 µM 1% | [3]; at 3.7 µM 8% | [3]; at 11.0 µM 6% | [3]; at 33.0 µM 25% | [4]; at 1.2 µM 7% | [4]; at 3.7 µM 40% | [4]; at 11.0 µM 35% | [4]; at 33.0 µM 26% | [5]; at 1.2 µM -4% | [5]; at 3.7 µM 9% | [5]; at 11.0 µM -6% | [5]; at 33.0 µM 12% | [5]; at 50.0 µM 59.7%
